Reference: PubChem BioAssay (EPA / NIEHS)
Results filed as inconclusive are left out. Calls of active or inactive are those of the source. How the source made its calls, unless noted: active means hit-call score of the fitted dose curve at least 0.9, where 1 is the maximum; inconclusive means response in the unintended direction; inactive means score below 0.9.

What was measured:
[1] = ATG_TAL_CIS: Attagene CIS-FACTORIAL HepG2 Assay for human TAL Basal Promoter (AID 2282966; active means hit-call score of the fitted dose curve at least 0.9, where 1 is the maximum; inactive means score below 0.9;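 further: background control endpoint measuring basal TAL promoter reporter mRNA not a specific factor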); settings: HepG2 Attagene cis-factorial TAL promoter reporter; actives raise or lower the signal
How it was run: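 Readout: reporter mRNA, fluorescence by CE. System: HepG2, transient multi-reporter transfection, endogenous TF activity. Exposure: 24 h. Analysis: bidirectional, DMSO-normalized; background control.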

[2] = ATG_TGFb_CIS: Attagene CIS-FACTORIAL HepG2 Assay for human Transforming Growth Factor (TGF) (AID 2282967; active means hit-call score of the fitted dose curve at least 0.9, where 1 is the maximum; inactive means score below 0.9); settings: HepG2 Attagene CIS TGFb reporter, mRNA transcription; actives raise or lower the signal
How it was run: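 HepG2 cells transiently transfected with cis-promoter-driven multiplexed reporter units; 24 h compound exposure. Reporter mRNA measured by RT-PCR, 6-FAM labeling, HpaI digestion and capillary electrophoresis; bidirectional fit versus DMSO baseline.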

[3] = target: Nuclear receptor subfamily 1 group I member 3 (Homo sapiens) (UniProt Q14994); test: ATG_CAR_TRANS: Attagene TRANS-FACTORIAL HepG2 Assay for human Constitutive Androstane Receptor (CAR) (AID 2282969); settings: HepG2 Attagene TRANS-FACTORIAL CAR reporter;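 further: activators raise reporter mRNA above DMSO so AC50 marks induction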
Sequence of Nuclear receptor subfamily 1 group I member 3 (Homo sapiens) (Q14994 whole entry, looked up, the tested form may be a part): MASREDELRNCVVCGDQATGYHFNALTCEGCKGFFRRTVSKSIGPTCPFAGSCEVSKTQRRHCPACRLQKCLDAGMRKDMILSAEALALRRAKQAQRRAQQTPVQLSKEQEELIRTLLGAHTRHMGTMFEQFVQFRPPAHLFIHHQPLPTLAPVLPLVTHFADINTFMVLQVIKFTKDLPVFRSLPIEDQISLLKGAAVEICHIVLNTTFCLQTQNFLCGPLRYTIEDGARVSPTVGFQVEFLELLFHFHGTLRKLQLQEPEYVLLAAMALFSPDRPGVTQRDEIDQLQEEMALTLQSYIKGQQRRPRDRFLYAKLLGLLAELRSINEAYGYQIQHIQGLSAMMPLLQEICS
How it was run: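 HepG2 cells transiently transfected with GAL4-UAS reporter units; TRANS format reads activity of exogenous chimeric NR-Gal4 protein. After 24 h dosing, reporter mRNA quantified by RT-PCR, 6-FAM labelling and capillary electrophoresis; gain of signal fitted against DMSO.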

[4] = target: X-box-binding protein 1 (Homo sapiens) (UniProt P17861); test: ATG_Xbp1_CIS: Attagene CIS-FACTORIAL HepG2 Assay for human X-box Binding Protein 1 (XBP1) (AID 2282972; active means hit-call score of the fitted dose curve at least 0.9, where 1 is the maximum; inactive means score below 0.9); settings: HepG2 XBP1 cis-element reporter, Attagene multiplex; actives raise or lower the signal
Sequence of X-box-binding protein 1 (Homo sapiens) (P17861 whole entry, looked up, the tested form may be a part): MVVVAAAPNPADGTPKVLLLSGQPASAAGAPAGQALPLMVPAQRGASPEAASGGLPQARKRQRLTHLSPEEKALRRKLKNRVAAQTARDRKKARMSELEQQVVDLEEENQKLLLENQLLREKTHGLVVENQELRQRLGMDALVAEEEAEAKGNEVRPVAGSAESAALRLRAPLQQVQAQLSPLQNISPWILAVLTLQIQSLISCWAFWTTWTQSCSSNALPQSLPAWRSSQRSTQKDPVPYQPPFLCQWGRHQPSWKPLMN
How it was run: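 Fluorescence-labelled cDNA fragments from reporter transcripts, separated by capillary electrophoresis, give the signal. Source: HepG2 cells transfected with promoter-driven reporter units, harvested 24 h post-dose. DMSO served as reference for bidirectional curve fitting.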

[5] = ATG_M_19_TRANS: Attagene TRANS-FACTORIAL HepG2 Assay for M19 Transcription Factor (Internal Marker) (AID 2282974); settings: HepG2 Attagene TRANS-FACTORIAL M19 internal marker reporter
How it was run: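 HepG2 cells transiently transfected with multiple GAL4-UAS reporter transcription units were exposed to chemicals for 24 h. Reporter mRNA was read by RT-PCR, 6-FAM primer extension, HpaI digestion and capillary electrophoresis; gain of signal fitted relative to DMSO.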

[6] = ATG_GAL4_TRANS: Attagene TRANS-FACTORIAL HepG2 Assay for GAL4 (Internal Marker) (AID 2282976); settings: HepG2 Attagene TRANS GAL4 internal marker reporter
How it was run: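 Fluorescence from capillary electrophoresis of labelled RT-PCR products quantifies reporter mRNA induction after 24 h dosing of HepG2 cells carrying transfected GAL4-UAS reporter transcription units. Vehicle DMSO serves as baseline.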

[7] = target: Bile acid receptor (Homo sapiens) (UniProt Q96RI1); test: ATG_FXR_TRANS: Attagene TRANS-FACTORIAL HepG2 Assay for Farnesoid X Receptor (FXR) (AID 2282979); settings: HepG2 Attagene TRANS FXR-GAL4 reporter transcription;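 further: hits raise reporter mRNA above DMSO so AC50 marks FXR activation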
Sequence of Bile acid receptor (Homo sapiens) (Q96RI1 whole entry, looked up, the tested form may be a part): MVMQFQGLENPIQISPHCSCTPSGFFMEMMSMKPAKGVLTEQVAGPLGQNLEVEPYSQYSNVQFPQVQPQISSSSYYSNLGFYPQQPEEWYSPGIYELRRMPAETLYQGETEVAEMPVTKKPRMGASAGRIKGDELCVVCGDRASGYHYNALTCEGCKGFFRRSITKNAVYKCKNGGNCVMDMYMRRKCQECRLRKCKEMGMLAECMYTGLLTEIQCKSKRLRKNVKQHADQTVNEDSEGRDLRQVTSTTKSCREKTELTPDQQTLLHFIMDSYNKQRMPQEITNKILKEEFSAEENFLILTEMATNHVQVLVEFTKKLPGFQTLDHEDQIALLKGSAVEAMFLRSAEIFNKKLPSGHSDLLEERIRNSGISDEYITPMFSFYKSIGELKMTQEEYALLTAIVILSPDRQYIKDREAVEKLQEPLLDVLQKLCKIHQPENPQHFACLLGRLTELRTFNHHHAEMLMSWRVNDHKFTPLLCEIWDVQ
How it was run: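 Chimeric FXR-GAL4 activity in transiently transfected human HepG2 liver cells is scored as induction of reporter mRNA after 24 h of dosing. Detection uses RT-PCR with fluorescent labelling and capillary electrophoresis, with DMSO serving as baseline.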

[8] = target: Oxysterols receptor LXR-alpha (Homo sapiens) (UniProt Q13133); test: ATG_LXRa_TRANS: Attagene TRANS-FACTORIAL HepG2 Assay for human Liver X Receptor alpha (LXRa) (AID 2282980); settings: HepG2 Attagene TRANS reporter, LXRa transactivation
Sequence of Oxysterols receptor LXR-alpha (Homo sapiens) (Q13133 whole entry, looked up): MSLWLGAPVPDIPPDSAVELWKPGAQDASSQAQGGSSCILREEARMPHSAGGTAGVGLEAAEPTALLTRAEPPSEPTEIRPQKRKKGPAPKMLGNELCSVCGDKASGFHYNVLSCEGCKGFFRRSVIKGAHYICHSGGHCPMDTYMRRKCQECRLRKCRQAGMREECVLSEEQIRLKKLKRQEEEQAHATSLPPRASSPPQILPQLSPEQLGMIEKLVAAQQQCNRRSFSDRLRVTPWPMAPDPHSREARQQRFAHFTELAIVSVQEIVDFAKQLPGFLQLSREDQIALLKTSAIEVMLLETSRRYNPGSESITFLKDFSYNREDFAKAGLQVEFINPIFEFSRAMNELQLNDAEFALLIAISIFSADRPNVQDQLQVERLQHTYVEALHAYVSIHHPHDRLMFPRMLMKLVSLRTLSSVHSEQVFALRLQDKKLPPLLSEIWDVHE
How it was run: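 Transient HepG2 transfectants, 24 h dosing, RT-PCR/CE mRNA reporter quantitation; gain-of-signal vs DMSO.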

[9] = target: Oxysterols receptor LXR-beta (Homo sapiens) (UniProt P55055); test: ATG_LXRb_TRANS: Attagene TRANS-FACTORIAL HepG2 Assay for human Liver X Receptor beta (LXRb) (AID 2282981); settings: HepG2 Attagene TRANS GAL4-LXRb reporter, mRNA
Sequence of Oxysterols receptor LXR-beta (Homo sapiens) (P55055 whole entry, looked up, the tested form may be a part): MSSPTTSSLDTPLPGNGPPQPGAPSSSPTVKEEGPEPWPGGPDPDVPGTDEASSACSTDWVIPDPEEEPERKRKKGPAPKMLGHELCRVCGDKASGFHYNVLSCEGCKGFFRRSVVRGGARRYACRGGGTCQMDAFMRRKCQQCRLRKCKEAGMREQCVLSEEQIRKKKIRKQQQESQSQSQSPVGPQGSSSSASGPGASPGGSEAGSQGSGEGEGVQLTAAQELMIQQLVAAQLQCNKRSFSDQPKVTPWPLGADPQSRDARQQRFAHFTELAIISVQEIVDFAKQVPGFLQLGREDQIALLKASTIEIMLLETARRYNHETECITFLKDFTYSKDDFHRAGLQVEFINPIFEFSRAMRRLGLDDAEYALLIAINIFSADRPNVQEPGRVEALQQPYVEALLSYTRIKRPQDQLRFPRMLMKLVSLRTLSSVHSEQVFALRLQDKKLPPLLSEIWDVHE
How it was run: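 HepG2 cells transiently transfected with GAL4-UAS reporter units for chimeric NR-Gal4 proteins, dosed for 24 h. Reporter transcripts measured by RT-PCR and capillary electrophoresis; gain-of-signal fitting relative to DMSO.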

[10] = target: Hepatocyte nuclear factor 4-alpha (Homo sapiens) (UniProt P41235); test: ATG_HNF4a_TRANS: Attagene TRANS-FACTORIAL HepG2 Assay for human Hepatocyte Nuclear Factor 4 alpha (HNF4a) (AID 2282982); settings: HepG2 HNF4a transactivation reporter, mRNA readout
How it was run: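 HepG2 cells transiently transfected with HNF4a-Gal4 chimera and GAL4-UAS reporter units, dosed for 24 h. Reporter mRNA measured by RT-PCR, fluorescent primer extension and capillary electrophoresis; gain-of-signal fitted relative to DMSO.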

[11] = ATG_M_06_TRANS: Attagene TRANS-FACTORIAL HepG2 Assay for M06 Transcription Factor (Internal Marker) (AID 2282983); settings: HepG2 Attagene TRANS M06 internal marker reporter;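 further: reporter transcript level by RT-PCR then capillary electrophoresis fluorescence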
How it was run: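 Measured by capillary electrophoresis of fluorescently labelled RT-PCR products, this endpoint reflects reporter mRNA in HepG2 cells harbouring exogenous NR-GAL4 reporter constructs after 24 h exposure, with DMSO as baseline.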

[12] = target: Transcriptional activator Myb (Homo sapiens) (UniProt P10242); test: ATG_Myb_CIS: Attagene CIS-FACTORIAL HepG2 Assay for human Myeloblastosis (Myb) Proto-Oncogene Transcription Factor (AID 2282986; active means hit-call score of the fitted dose curve at least 0.9, where 1 is the maximum; inactive means score below 0.9); settings: HepG2 Attagene CIS-FACTORIAL Myb reporter transcription; actives raise or lower the signal
Sequence of Transcriptional activator Myb (Homo sapiens) (P10242 whole entry, looked up): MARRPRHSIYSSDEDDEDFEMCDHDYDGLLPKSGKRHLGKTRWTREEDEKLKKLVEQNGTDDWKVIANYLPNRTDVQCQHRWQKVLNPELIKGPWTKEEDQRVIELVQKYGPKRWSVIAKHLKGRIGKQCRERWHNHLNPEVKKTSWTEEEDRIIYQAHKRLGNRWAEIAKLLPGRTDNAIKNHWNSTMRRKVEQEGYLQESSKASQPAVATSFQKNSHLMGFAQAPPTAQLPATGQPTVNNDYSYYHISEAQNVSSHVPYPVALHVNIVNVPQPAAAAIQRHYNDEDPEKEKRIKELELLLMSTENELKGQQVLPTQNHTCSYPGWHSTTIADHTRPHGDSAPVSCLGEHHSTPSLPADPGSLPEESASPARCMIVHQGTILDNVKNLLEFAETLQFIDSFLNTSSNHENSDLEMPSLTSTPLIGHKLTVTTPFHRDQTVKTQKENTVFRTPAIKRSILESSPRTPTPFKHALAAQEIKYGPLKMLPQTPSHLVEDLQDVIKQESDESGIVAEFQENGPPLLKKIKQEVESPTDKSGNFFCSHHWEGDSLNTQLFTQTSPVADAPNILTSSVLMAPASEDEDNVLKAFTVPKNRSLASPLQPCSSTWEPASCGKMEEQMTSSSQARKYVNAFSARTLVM
How it was run: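 HepG2 cells were transiently transfected with cis-regulated multiple reporter transcription units reflecting endogenous Myb activity, then exposed to compound for 24 hours. Reporter mRNA was measured by RT-PCR with capillary electrophoresis; bidirectional fitting versus DMSO baseline.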

[13] = target: Nuclear respiratory factor 1 (Homo sapiens) (UniProt Q16656); test: ATG_NRF1_CIS: Attagene CIS-FACTORIAL HepG2 Assay for human Nuclear Respiratory Factor 1 (NRF1) Orphan Gene (AID 2282987; active means hit-call score of the fitted dose curve at least 0.9, where 1 is the maximum; inactive means score below 0.9); settings: HepG2 NRF1 cis-element reporter, Attagene multiplex; actives raise or lower the signal
Sequence of Nuclear respiratory factor 1 (Homo sapiens) (Q16656 whole entry, looked up): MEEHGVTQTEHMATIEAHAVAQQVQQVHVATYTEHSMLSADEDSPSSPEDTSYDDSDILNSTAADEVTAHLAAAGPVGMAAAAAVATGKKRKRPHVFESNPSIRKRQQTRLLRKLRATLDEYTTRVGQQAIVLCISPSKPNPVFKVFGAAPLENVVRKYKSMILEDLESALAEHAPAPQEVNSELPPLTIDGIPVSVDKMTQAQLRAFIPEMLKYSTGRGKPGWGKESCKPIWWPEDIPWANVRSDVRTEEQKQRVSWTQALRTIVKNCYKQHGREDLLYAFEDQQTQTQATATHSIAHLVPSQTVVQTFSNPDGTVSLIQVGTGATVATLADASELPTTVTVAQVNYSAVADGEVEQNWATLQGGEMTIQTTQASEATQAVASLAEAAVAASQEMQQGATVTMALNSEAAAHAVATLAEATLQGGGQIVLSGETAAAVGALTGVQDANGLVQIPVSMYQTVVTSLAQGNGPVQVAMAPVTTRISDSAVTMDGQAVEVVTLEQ
How it was run: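 HepG2 cells transiently transfected with multiple reporter transcription units under cis-regulatory promoter control, so endogenous transcription-factor activity is read. After 24 h compound exposure, reporter mRNA quantified by RT-PCR, fluorescent labelling, HpaI digestion and capillary electrophoresis; bidirectional fitting versus DMSO.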

[14] = target: Glucocorticoid receptor (Homo sapiens) (UniProt P04150); test: ATG_GR_TRANS: Attagene TRANS-FACTORIAL HepG2 Assay for human Glucocorticoid Receptor (GR) (AID 2282978); settings: HepG2 Attagene TRANS GR reporter, mRNA transcription;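 further: activators score as hits since higher reporter transcript over DMSO is fitted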
Sequence of Glucocorticoid receptor (Homo sapiens) (P04150 whole entry, looked up, the tested form may be a part): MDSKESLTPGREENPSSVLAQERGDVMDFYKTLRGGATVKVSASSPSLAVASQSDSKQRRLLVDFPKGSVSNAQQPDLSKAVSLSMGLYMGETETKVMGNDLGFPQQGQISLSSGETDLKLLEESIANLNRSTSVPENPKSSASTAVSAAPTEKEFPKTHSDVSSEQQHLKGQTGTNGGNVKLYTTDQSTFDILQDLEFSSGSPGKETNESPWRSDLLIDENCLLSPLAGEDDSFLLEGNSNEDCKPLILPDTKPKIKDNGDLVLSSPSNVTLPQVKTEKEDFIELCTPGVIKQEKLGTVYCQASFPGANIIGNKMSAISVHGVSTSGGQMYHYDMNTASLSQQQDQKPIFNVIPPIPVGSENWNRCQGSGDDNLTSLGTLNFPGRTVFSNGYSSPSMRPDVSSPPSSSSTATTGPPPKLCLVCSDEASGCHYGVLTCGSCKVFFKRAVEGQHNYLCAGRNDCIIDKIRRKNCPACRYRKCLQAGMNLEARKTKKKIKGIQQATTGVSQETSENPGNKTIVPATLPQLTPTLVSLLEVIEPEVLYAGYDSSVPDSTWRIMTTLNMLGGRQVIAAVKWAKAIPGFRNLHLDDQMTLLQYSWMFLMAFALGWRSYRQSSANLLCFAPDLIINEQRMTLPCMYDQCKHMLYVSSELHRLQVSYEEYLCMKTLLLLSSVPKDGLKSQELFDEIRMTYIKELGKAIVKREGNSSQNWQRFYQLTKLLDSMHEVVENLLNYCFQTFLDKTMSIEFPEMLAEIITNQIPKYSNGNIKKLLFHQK
How it was run: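 HepG2 cells transiently transfected with multiplexed reporter units in which chimeric NR-GAL4 proteins drive GAL4-UAS reporters; 24 h compound exposure. Reporter mRNA measured by RT-PCR, 6-FAM labelling, HpaI digestion and capillary electrophoresis; gain-of-signal fitted versus DMSO.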

[15] = ATG_M_32_TRANS: Attagene TRANS-FACTORIAL HepG2 Assay for M32 Transcription Factor (Internal Marker) (AID 2282984); settings: HepG2 Attagene TRANS M32 internal marker reporter;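 further: transcript level of a background control reporter unit measured by RT-PCR and capillary electrophoresis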
How it was run: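 HepG2 cells transiently transfected with GAL4-UAS reporter units, dosed for 24 hours. Reporter mRNA quantified by RT-PCR, 6-FAM labelling, HpaI digestion and capillary electrophoresis; internal-marker signal fitted upward relative to DMSO.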

[16] = target: Nuclear receptor subfamily 4 group A member 2 (Homo sapiens) (UniProt P43354); test: ATG_NURR1_TRANS: Attagene TRANS-FACTORIAL HepG2 Assay for human Nuclear Receptor Related Protein 1 (NURR1) (AID 2282985); settings: HepG2 Attagene TRANS reporter, mRNA readout
Sequence of Nuclear receptor subfamily 4 group A member 2 (Homo sapiens) (P43354 whole entry, looked up, the tested form may be a part): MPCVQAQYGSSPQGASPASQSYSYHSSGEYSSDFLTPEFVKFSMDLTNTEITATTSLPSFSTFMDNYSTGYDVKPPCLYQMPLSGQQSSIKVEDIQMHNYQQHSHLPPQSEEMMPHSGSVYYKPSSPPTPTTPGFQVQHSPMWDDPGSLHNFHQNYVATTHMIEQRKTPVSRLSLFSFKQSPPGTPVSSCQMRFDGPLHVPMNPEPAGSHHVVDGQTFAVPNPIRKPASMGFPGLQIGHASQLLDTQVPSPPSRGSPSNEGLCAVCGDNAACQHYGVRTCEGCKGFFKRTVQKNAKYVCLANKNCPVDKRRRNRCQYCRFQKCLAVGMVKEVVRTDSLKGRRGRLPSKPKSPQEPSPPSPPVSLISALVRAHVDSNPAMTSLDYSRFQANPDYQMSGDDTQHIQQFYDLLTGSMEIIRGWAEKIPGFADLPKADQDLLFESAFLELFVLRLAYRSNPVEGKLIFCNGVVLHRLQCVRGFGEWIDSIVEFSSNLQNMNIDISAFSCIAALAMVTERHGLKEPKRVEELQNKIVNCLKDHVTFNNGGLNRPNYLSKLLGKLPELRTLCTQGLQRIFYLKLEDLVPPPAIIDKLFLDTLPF
How it was run: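 HepG2 cells transiently transfected with NURR1-Gal4 chimera and GAL4-UAS reporter units; after 24 hr compound exposure, reporter mRNA quantified by RT-PCR and capillary electrophoresis; gain of signal fitted against DMSO.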

[17] = target: Steroid hormone receptor ERR1 (Homo sapiens) (UniProt P11474); test: ATG_ERRa_TRANS: Attagene TRANS-FACTORIAL HepG2 Assay for human Estrogen-Related Receptor alpha (ERRa) (AID 2282971); settings: HepG2 Attagene TRANS reporter, ERRa transactivation
Sequence of Steroid hormone receptor ERR1 (Homo sapiens) (P11474 whole entry, looked up, the tested form may be a part): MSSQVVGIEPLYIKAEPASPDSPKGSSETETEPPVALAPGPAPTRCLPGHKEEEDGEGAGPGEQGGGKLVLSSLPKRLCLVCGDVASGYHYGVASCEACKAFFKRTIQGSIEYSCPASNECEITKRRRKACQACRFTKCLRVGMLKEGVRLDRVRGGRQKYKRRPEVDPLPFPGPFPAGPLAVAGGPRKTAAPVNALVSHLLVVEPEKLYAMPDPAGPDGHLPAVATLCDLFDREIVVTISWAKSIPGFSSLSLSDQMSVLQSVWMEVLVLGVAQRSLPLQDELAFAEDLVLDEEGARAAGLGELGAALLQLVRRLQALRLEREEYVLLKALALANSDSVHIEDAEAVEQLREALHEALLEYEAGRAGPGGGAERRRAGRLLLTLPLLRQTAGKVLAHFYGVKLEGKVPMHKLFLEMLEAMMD
How it was run: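 HepG2 cells were transiently transfected with multiple GAL4-UAS reporter units, then dosed with compound for 24 h. Total RNA was reverse-transcribed, reporter cDNA PCR-amplified and fluorescently labelled, and fragments resolved by capillary electrophoresis; induction was compared with DMSO.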

[18] = target: Estrogen-related receptor gamma (Homo sapiens) (UniProt P62508); test: ATG_ERRg_TRANS: Attagene TRANS-FACTORIAL HepG2 Assay for human Estrogen-Related Receptor gamma (ERRg) (AID 2282977); settings: HepG2 Attagene TRANS reporter, ERRg transactivation;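 further: hits increase reporter signal over DMSO so potencies reflect activators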
How it was run: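 HepG2 cells transiently transfected with multiplexed GAL4-UAS reporter units driven by chimeric NR-Gal4 proteins; 24 h exposure. Reporter mRNA quantified by RT-PCR, fluorescent labelling, HpaI digestion and capillary electrophoresis; gain of signal vs DMSO.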

[19] = ATG_VDRE_CIS: Attagene CIS-FACTORIAL HepG2 Assay for human Vitamin D Receptor Element (VDRE) (AID 2282968; active means hit-call score of the fitted dose curve at least 0.9, where 1 is the maximum; inactive means score below 0.9); settings: HepG2 VDRE cis-reporter transcription, actives raise or lower the signal
How it was run: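 Transiently transfected HepG2 cells carrying cis-regulated reporter transcription units were exposed for 24 h. Reporter mRNA was measured by RT-PCR with fluorescent labelling and capillary electrophoresis, and fitted in both directions against DMSO.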

[20] = target: Estrogen receptor (Homo sapiens) (UniProt P03372); test: ATG_ERa_TRANS: Attagene TRANS-FACTORIAL HepG2 Assay for human Estrogen Receptor alpha (ERa) (AID 2282970); settings: HepG2 Attagene TRANS ERa GAL4 reporter, mRNA
How it was run: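 Transactivation via ERa-Gal4 chimera in HepG2; 24 hour incubation; reporter mRNA detected by fluorescence RT-PCR and capillary electrophoresis.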

Measured: AC50

CC(C)C[C@H](NC(=O)OCC1c2ccccc2-c2ccccc21)C(=O)O
inactive: [1] | [2] | [3] | [4] | [5] | [6] | [7] | [8] | [9] | [10] | [11] | [12] | [13]

C=C(C)C(=O)OCC(CC)(COC(=O)C(=C)C)COC(=O)C(=C)C
inactive: [1] | [2] | [4] | [5] | [6] | [14] | [7] | [9] | [10] | [11] | [15] | [16] | [12] | [13]

Nc1ccc(NCCO)c([N+](=O)[O-])c1
inactive: [1] | [2] | [17] | [4] | [6] | [18] | [14] | [8] | [9] | [10] | [11] | [16] | [12] | [13]

Cc1cc(CCC(=O)OCCOCCOCCOC(=O)CCc2cc(C)c(O)c(C(C)(C)C)c2)cc(C(C)(C)C)c1O
inactive: [1] | [2] | [3] | [4] | [5] | [6] | [14] | [7] | [8] | [10] | [11] | [15] | [16] | [12] | [13]

C[C@@H]1CCN(C(=O)[C@H](CCCN=C(N)N)NS(=O)(=O)c2cccc3c2NC[C@H](C)C3)[C@@H](C(=O)O)C1
inactive: [1] | [2] | [17] | [4] | [6] | [9] | [11] | [16] | [12] | [13]

COC(CC(C)CCCC(C)(C)O)OC (centres undefined)
inactive: [1] | [19] | [4] | [5] | [6] | [8] | [10] | [12]

CCCN(CCC)S(=O)(=O)c1ccc(C(=O)O)cc1
inactive: [1] | [19] | [17] | [4] | [5] | [14] | [10] | [15] | [12]

COCCc1ccc(OCC(O)CNC(C)C)cc1 (centres undefined)
inactive: [1] | [19] | [17] | [4] | [5] | [14] | [15] | [12] | [13]

Cc1cccc(Nc2ccccc2)c1
active: [19] 58.2 µM | [4] 133 µM | [12] 170 µM
inactive: [1] | [3] | [11] | [16] | [13]

O=C(Nc1ccc2c(O)c(N=Nc3ccc(N=Nc4ccc(S(=O)(=O)O)cc4)cc3)c(S(=O)(=O)O)cc2c1)c1ccccc1
inactive: [2] | [19] | [3] | [20] | [4] | [6] | [8] | [9] | [11] | [15] | [16] | [12] | [13]

CC1CC(O)CC(C)(C)C1 (centres undefined)
inactive: [1] | [19] | [17] | [4] | [5] | [6] | [15] | [12] | [13]

CCCCCCCCSCCO
inactive: [1] | [2] | [4] | [14] | [7] | [8] | [9] | [11] | [15] | [12]

C=C(C)[C@@H]1CC=C(C)C(=O)C1
inactive: [1] | [19] | [4] | [5] | [14] | [8] | [9] | [10] | [15] | [16] | [12] | [13]

OCCc1ccccc1
inactive: [1] | [2] | [4] | [8] | [9] | [10] | [11] | [16] | [12] | [13]
